Experimental data published in PubChem BioAssay (NCATS).
Values without a mark were called inactive. Inconclusive results are not listed. A call without a number means that no potency is given here. Calls of active or inactive are those of the source. Unless noted, calls come from the whole dose curve; as a rule, active = well fitted curve in the direction sought with a large enough effect; inconclusive = small, poorly fitted or top-dose-only effect, or another doubt; inactive = no such curve, though single readings can be large; an effect the other way counts as inactive or inconclusive.

Key:
[1] = Cell Viability - N2a (AID 540); details: N2a mouse neuroblastoma cell viability; activity change, negative = cytotoxicity: at 92.2 µM (top of the series);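 note: cells exposed to compound for 40 h at 37 °C; nearly all actives have a fitted effect of over 45% in size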
How it was run: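 First, 1500 N2a cells per well incubate 5 hr at 37 °C; next, compounds are added and incubated 40 hr at 37 °C; finally CellTiter-Glo is added and luminescence read after 20 min, with AC50 derived by Hill modeling.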

[2] = Cellular Toxicity (caspase-3) HUV-EC-C (AID 656)
How it was run: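 Luminescent Caspase-Glo 3/7 readout after 16 h, 37 °C compound exposure of HUV-EC-C endothelial cells, 1000 per well, complete medium. AC50 derived by Hill fitting, with DMSO as baseline and 100 uM tamoxifen as full activation.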

[3] = Cellular Toxicity (caspase-3) SHSY5Y (AID 657)
How it was run: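 Luminescent Caspase-Glo 3/7 read-out, 1 hr room temperature, follows 16 hours of compound treatment of SH-SY5Y cells at 37 °C. Normalization: DMSO basal, 10 uM staurosporine as 100%; AC50 values from Hill-equation concentration-response fits.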

[4] = Cellular Toxicity (caspase-3) H-4-II-E (AID 663); details: Potency: caspase-3 activation;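 note: cells exposed to compound for 16 hr before readout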
How it was run: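 Rat hepatoma H-4-II-E cells (1500/well) plated 5 hr, then exposed to compound titrations for 16 hr at 37 °C. Caspase-Glo 3/7 luminescence read after 20 min at RT; data normalized to DMSO and 100 uM tamoxifen, AC50 from Hill fits.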

[5] = MultiTox-Fluor Cytotoxicity Assay - LYMP1-001 - Dead Cells (AID 946)
How it was run: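 AC50 from Hill fit of concentration-response; data normalized to DMSO (basal) and 15 uM tetraoctylammonium bromide (100%). LYMP1-001 lymphoblastoid cells, 2500/well, 16 hr compound at 37 C; dead-cell protease fluorescence, Ex/Em 485/520.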

[6] = MultiTox-Fluor Cytotoxicity Assay - LYMP1-002 - Dead Cells (AID 960); note: nearly all actives have a fitted effect of over 60% in size
How it was run: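 Acute cytotoxicity in a human lymphoblastoid line is scored as rising dead-cell protease signal after 16 hr exposure at 37 C, measured fluorometrically (485/520).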

[7] = MultiTox-Fluor Cytotoxicity Assay - LYMP1-003 - Live Cells (AID 962);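 note: cytotoxic hits lower the live-cell protease signal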
How it was run: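 Cells plated at 2500 per well and incubated 5 hr; compounds added and incubated 16 hr at 37 C; MultiTox-Fluor reagent added for 60 min at room temperature; fluorescence of liberated AFC measured at 405/510 nm.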

[8] = Cell Viability - LYMP1-003 - Assay at 24 hr (AID 963)
How it was run: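 Acute toxicity in LYMP1-003 lymphoblastoid cells: 24 hr compound treatment at 37 C, ATP measured with CellTiter-Glo after 30 min at room temperature. AC50 derived by fitting the Hill equation to qHTS titrations.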

[9] = Cell Viability - LYMP1-003 - Assay at 40 hr (AID 964); note: nearly all actives have a fitted effect of over 60% in size
How it was run: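 This qHTS cytotoxicity screen treats human lymphoblastoid cells (LYMP1-003) with compounds for 40 hr and quantifies cellular ATP via luciferase luminescence.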

[10] = Cell Viability - LYMP2-021 (AID 974);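 note: compound exposure lasts 24 hours at 37 °C; nearly all actives have a fitted effect of over 55% in size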
How it was run: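 Concentration-response cytotoxicity in a human lymphoblastoid line: 24 hr treatment at 37 C in complete culture medium, tetraoctylammonium bromide as positive control, luminescent ATP quantitation as viability measure.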

[11] = Cell Viability - LYMP2-010 (AID 981);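 note: cells exposed to compound for 24 hours at 37 °C; nearly all actives have a fitted effect of over 55% in size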
How it was run: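 Acute toxicity is scored as a concentration-dependent loss of cellular ATP in human lymphoblastoid cells after 24 hr compound exposure in complete medium. Tetraoctylammonium bromide is the positive control.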

[12] = Cell Viability - LYMP2-014 (AID 983); note: nearly all actives have a fitted effect of over 50% in size
How it was run: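 Decrease in intracellular ATP after 24 hr treatment at 37 C, measured by luciferase luminescence, indicated cytotoxicity. Concentration-response data were fitted with the standard Hill equation to give AC50.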

[13] = Cell Viability - LYMP2-024 (AID 988); note: nearly all actives have a fitted effect of over 60% in size
How it was run: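 Acute toxicity is measured as concentration-dependent loss of intracellular ATP in a human lymphoblastoid line treated 24 hours at 37 C. Luciferase luminescence quantifies ATP; AC50 values come from standard Hill-equation modelling.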

[14] = qHTS assay for small molecule activators of the p53 signaling pathway (AID 651743; active = well fitted activation curve with a large enough effect in the signal ratio, not every such curve was filed as active; the % refers to the signal ratio); details: HCT-116 p53RE-bla, beta-lactamase FRET ratio, 16 h; activation: hits give high values
How it was run: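 HCT-116 p53RE-bla, 4,000 cells/well; 5 h settle; cpd/DMSO 16 h, 37 C; LiveBLAzer B/G 2 h RT; fluorescence intensity.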

[15] = qHTS assay for small molecule disruptors of the mitochondrial membrane potential - 1 hr assay (AID 651754; calls by dose curve; note: nearly all actives have a fitted effect of over 35% in size; note: potency is the fitted concentration of half-maximal effect)
How it was run: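 Steps: seed HepG2 cells and let attach overnight; pin-transfer compound or vehicle; incubate 1 hr at 37C; add Mito-MPS dye for 30 min; read two-channel fluorescence for monomer and aggregate forms.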

[16] = Cell Viability - LYMP1-002 - Assay at 16 hr (AID 948)
How it was run: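 ATP luminescence (CellTiter-Glo) was measured after 16 hr compound exposure at 37 C of 2500 lymphoblastoid LYMP1-002 cells per well. Concentration-response curves were fitted with the Hill equation to give AC50.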

[17] = Cell Viability - LYMP2-011 (AID 969);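 note: cells exposed to compound for 24 hours; nearly all actives have a fitted effect of over 60% in size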
How it was run: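 Acute toxicity is scored as a concentration-dependent drop in intracellular ATP of a human lymphoblastoid line after 24 hr treatment. Values are AC50s modeled with the Hill equation.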

[18] = Cell Viability - LYMP2-023 (AID 975);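 note: cellular ATP measured by luciferase luminescence as viability proxy; cells exposed to compound for 24 hours at 37 °C; nearly all actives have a fitted effect of over 55% in size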
How it was run: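 Concentration-dependent drop in intracellular ATP measures acute cytotoxicity in a human lymphoblastoid line treated for 24 hours in complete culture medium. AC50 values are taken from Hill-equation fits of qHTS data.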

[19] = Cell Viability - LYMP2-016 (AID 984);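 note: cells exposed to compound for 24 hours at 37 °C; nearly all actives have a fitted effect of over 55% in size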
How it was run: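 Cytotoxicity was scored by luminescent ATP content (CellTiter-Glo) after 24 h compound exposure at 37 C of a human lymphoblastoid line at 2500 cells/well. Concentration-response data were fitted to the Hill equation for AC50.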

[20] = Cell Viability - LYMP2-018 (AID 985);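 note: compound exposure lasted 24 hr at 37 °C; nearly all actives have a fitted effect of over 50% in size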
How it was run: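 Acute cytotoxicity is scored as a concentration-dependent drop in intracellular ATP after 24 hr exposure of the lymphoblastoid line in complete culture medium, measured by luciferase luminescence. Potency is expressed as AC50 from Hill modelling.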

Compound	Potency [1]	outcome [2]	outcome [3]	Potency [4]	outcome [5]	Potency [6]	outcome [7]	outcome [8]	Potency [9]	Potency [10]	Potency [11]	Potency [12]	Potency [13]	activation [14]	Potency [15]	outcome [16]	Potency [17]	Potency [18]	Potency [19]	Potency [20]
CCCBr	inactive	inactive	inactive	inactive	inactive	inactive	inactive	inactive	inactive	inactive	inactive	inactive	inactive	-0.771%	inactive	–	–	–	–	–
CCCCCc1cc(O)cc(O)c1	inactive	–	inactive	inactive	–	–	inactive	–	inactive	inactive	inactive	inactive	inactive	-2.37%	37.6 µM (active)	inactive	inactive	inactive	inactive	inactive
CCCCCC[N+](=O)[O-]	inactive	inactive	–	inactive	inactive	inactive	inactive	inactive	inactive	inactive	inactive	inactive	–	-5.04%	inactive	inactive	inactive	inactive	inactive	inactive
N#CCc1ccccc1	inactive	–	inactive	inactive	inactive	inactive	inactive	inactive	inactive	inactive	inactive	–	inactive	-0.84%	inactive	inactive	–	inactive	inactive	inactive
CCC(Cl)[N+](=O)[O-] (centres undefined)	inactive	inactive	inactive	inactive	inactive	inactive	inactive	–	inactive	inactive	inactive	inactive	inactive	-1.08%	inactive	inactive	–	inactive	–	inactive
CN(C)N=O	inactive	inactive	inactive	–	inactive	inactive	inactive	inactive	–	–	inactive	inactive	inactive	-2.39%	inactive	inactive	inactive	inactive	–	inactive
OCCBr	inactive	inactive	inactive	–	inactive	inactive	inactive	inactive	inactive	inactive	–	inactive	inactive	–	inactive	inactive	inactive	inactive	inactive	inactive
ClC(Cl)C(Cl)Cl	inactive	–	–	inactive	inactive	inactive	inactive	–	inactive	–	inactive	inactive	inactive	-4.56%	inactive	inactive	–	–	inactive	inactive
C=CC(=O)OC	inactive	inactive	inactive	inactive	inactive	inactive	inactive	–	inactive	inactive	inactive	inactive	inactive	-0.53%	inactive	inactive	inactive	inactive	inactive	inactive
CC(C)(Cl)[N+](=O)[O-]	inactive	inactive	inactive	inactive	inactive	inactive	–	inactive	inactive	inactive	inactive	inactive	–	3.96%	inactive	–	inactive	inactive	inactive	inactive
Cc1ccc([N+](=O)[O-])cc1	inactive	inactive	inactive	inactive	inactive	inactive	–	inactive	–	–	–	inactive	inactive	-4.73%	inactive	inactive	inactive	inactive	inactive	inactive
Cl/C=C/Cl	inactive	–	–	inactive	–	inactive	inactive	–	inactive	inactive	–	inactive	–	-3.7%	–	–	inactive	inactive	–	inactive
CN(C)c1ccccc1	inactive	–	inactive	inactive	inactive	inactive	inactive	inactive	inactive	inactive	–	inactive	inactive	-3.2%	inactive	inactive	inactive	inactive	inactive	inactive
O=[N+]([O-])c1ccccc1-c1ccccc1	inactive	inactive	–	inactive	inactive	inactive	inactive	–	inactive	inactive	inactive	inactive	inactive	-1.36%	inactive	inactive	inactive	inactive	inactive	inactive
Clc1ccc(C(Cl)(Cl)Cl)cc1Cl	inactive	inactive	–	inactive	inactive	–	inactive	inactive	inactive	inactive	inactive	inactive	–	0.791%	inactive	inactive	inactive	inactive	–	inactive
ClC(Cl)c1ccccc1	inactive	inactive	inactive	–	–	inactive	–	inactive	inactive	inactive	inactive	inactive	inactive	–	inactive	inactive	inactive	inactive	inactive	–
Cc1cccc(C)c1N	inactive	inactive	inactive	–	inactive	–	inactive	inactive	inactive	inactive	inactive	inactive	inactive	1.32%	inactive	–	inactive	inactive	inactive	inactive
Oc1cccc(Cl)c1	inactive	inactive	inactive	inactive	inactive	inactive	–	inactive	inactive	inactive	inactive	inactive	inactive	0.857%	inactive	inactive	–	inactive	inactive	inactive

Compound	Potency [1]	outcome [2]	outcome [3]	Potency [4]	outcome [5]	Potency [6]	outcome [7]	outcome [8]	Potency [9]	Potency [10]	Potency [11]	Potency [12]	Potency [13]	activation [14]	Potency [15]	outcome [16]	Potency [17]	Potency [18]	Potency [19]	Potency [20]
ClCc1ccccc1	inactive	inactive	inactive	inactive	inactive	inactive	inactive	inactive	inactive	inactive	–	inactive	–	-2.55%	–	inactive	inactive	inactive	inactive	inactive
Cc1cc(Cl)ccc1O	inactive	inactive	–	inactive	inactive	inactive	inactive	–	–	inactive	inactive	–	inactive	-0.272%	inactive	inactive	inactive	inactive	inactive	inactive
Nc1cccc(Cl)c1	inactive	inactive	inactive	inactive	–	inactive	inactive	–	inactive	–	inactive	inactive	inactive	-1.95%	inactive	inactive	inactive	inactive	inactive	inactive
Nc1cccc2ccccc12	inactive	–	inactive	inactive	inactive	–	inactive	inactive	inactive	–	inactive	inactive	–	-3.1%	inactive	inactive	–	inactive	inactive	inactive
O=C(Cl)c1ccccc1F	inactive	inactive	inactive	inactive	inactive	inactive	inactive	–	inactive	inactive	–	–	inactive	-0.282%	inactive	inactive	inactive	inactive	–	inactive
CCCCCCCCCCCOC(=O)c1ccccc1C(=O)OCCCCCCCCCCC	inactive	inactive	–	inactive	inactive	–	inactive	–	inactive	inactive	inactive	–	inactive	2.34%	inactive	inactive	inactive	inactive	inactive	inactive
Cc1coc2c1CCC(C)C2 (centres undefined)	inactive	inactive	inactive	–	inactive	inactive	inactive	inactive	inactive	inactive	inactive	inactive	inactive	-2.44%	inactive	–	inactive	inactive	inactive	inactive
ClCCCCl	inactive	inactive	inactive	inactive	inactive	inactive	inactive	inactive	–	inactive	inactive	inactive	–	-3.64%	inactive	inactive	inactive	–	inactive	inactive
C[N+](=O)[O-]	inactive	–	inactive	inactive	inactive	inactive	–	inactive	–	inactive	inactive	inactive	inactive	-0.263%	inactive	inactive	–	inactive	inactive	inactive
CC1CC(=O)O1 (centres undefined)	inactive	inactive	inactive	inactive	inactive	–	inactive	inactive	inactive	inactive	inactive	inactive	inactive	–	inactive	inactive	–	–	inactive	inactive
CC(C)OC(=O)Cc1ccccc1	inactive	inactive	–	inactive	inactive	inactive	inactive	inactive	inactive	inactive	inactive	inactive	inactive	-2.84%	inactive	inactive	inactive	inactive	inactive	inactive
Nc1ccc(-c2ccccc2)cc1	inactive	inactive	inactive	inactive	inactive	inactive	inactive	inactive	inactive	inactive	inactive	inactive	inactive	-1.6%	–	inactive	inactive	inactive	–	inactive
C=CCCl	inactive	inactive	–	inactive	inactive	inactive	inactive	inactive	inactive	inactive	inactive	inactive	inactive	-1.58%	inactive	inactive	inactive	inactive	inactive	–
Nc1ncc([N+](=O)[O-])s1	inactive	inactive	inactive	inactive	inactive	inactive	inactive	inactive	inactive	inactive	inactive	inactive	inactive	-4.14%	–	inactive	inactive	–	inactive	inactive
Nn1cnnc1	inactive	inactive	–	inactive	inactive	inactive	–	inactive	inactive	inactive	inactive	–	inactive	0.253%	inactive	inactive	–	inactive	inactive	–
Cc1ccc(N)cc1Cl	inactive	inactive	inactive	inactive	inactive	inactive	inactive	inactive	inactive	inactive	inactive	inactive	inactive	–	inactive	inactive	inactive	inactive	inactive	inactive
FC(Cl)(Cl)Cl	inactive	inactive	inactive	inactive	inactive	–	inactive	inactive	inactive	inactive	inactive	inactive	inactive	-3.53%	inactive	–	inactive	inactive	inactive	inactive
